Consider 42 compounds from PubChem BioAssay AID434970 (Sanford-Burnham Center for Chemical Genomics, 2010).

The whole screen tested about 11,000 compounds, of which about 310 (2.8%) were called active. The sample holds actives, similar compounds and a random draw of the others, so the mix is not that of the screen. Cut-off read from the data, not from the text of the source: active = activity change below about -85%; inactive = the rest.

The test system of the assay is intestinal alkaline phosphatase [Mus musculus]. In words: mouse intestinal phosphatase enzyme activation – biochemical, luminescence, single concentration, confirmation (AID 434970). Conditions: purified mouse IAP, CDP-Star luminescence, 30 min, at 10 µM; activation factor: measured here: IAP activation factor, stronger effect = higher value; activity change, negative = activation: stronger effect = lower value.
`Cc1onc(-c2ccccc2Cl)c1C(=O)OCC(=O)N1CCCc2ccccc21`: the activation factor worked out at 1.02 and the activity change, negative = activation was -2.05% (inactive).

As to `Cc1ccc(C)c(S(=O)(=O)N2CCN(CC(=O)NC(=O)NCc3ccccc3)CC2)c1`, the activation factor worked out at 0.972 and the activity change, negative = activation was 2.8% (inactive).

`C[C@H](CO)N1C[C@H](C)[C@@H](CN(C)S(=O)(=O)c2ccccc2)Oc2ccc(NC(=O)Nc3ccc4c(c3)OCO4)cc2C1=O`: the activation factor was determined as 1.95 and the activity change, negative = activation is -94.6% (inactive).

Take `Cn1c(-c2ccc(F)cc2)cnc1NCc1cccc(F)c1`: the activation factor stood at 0.905 and the activity change, negative = activation is 9.55% (inactive).

Regarding `Cc1cc2nc(C)n(CCCNC(=O)Nc3cccc4ccccc34)c2cc1C`, the activation factor turned out to be 2.18 and the activity change, negative = activation was -118% (active).

`CN(c1cccc(NC(=O)Nc2cccc(Cl)c2)c1)S(C)(=O)=O`: the activation factor was found to be 2.47 and the activity change, negative = activation is -147% (active).

Consider `COc1ccc(C2CC(c3ccc(Cl)cc3)=NN2c2ccc(S(N)(=O)=O)cc2)cc1` (centres undefined), for which the activation factor came out at 1.6 and the activity change, negative = activation was -59.8% (inactive).

For `Cc1cc(=O)n(CCO)c(O)c1C#N`, the activation factor is 1.02 and the activity change, negative = activation was -1.65% (inactive).

`OC[C@@H]1[C@@H](c2ccc(F)cc2)C(c2ccccc2)=NN1c1ccccc1`: the activation factor amounted to 1.73 and the activity change, negative = activation is -72.9% (inactive).

Regarding `O=C(Nc1ccc2c(c1)OCCO2)C1CCN(S(=O)(=O)c2cccc3nsnc23)CC1`, the activation factor was 0.988 and the activity change, negative = activation was 1.25% (inactive).

On to `Cc1c(C(=O)NCC2COc3ccccc3O2)oc2ccc(S(=O)(=O)N3CCOCC3)cc12` (centres undefined), for which the activation factor came out at 1.07 and the activity change, negative = activation was -6.7% (inactive).

Regarding `O=C(Nc1ccc2nc(-c3ccc4nc[nH]c4c3)[nH]c2c1)c1cccs1`, the activation factor came out at 1.05 and the activity change, negative = activation is -5.3% (inactive).

As to `O=C(Nc1ccc(C(=O)N2CCCCC2)cc1)Nc1cccc(Cl)c1`, the activation factor turned out to be 2.39 and the activity change, negative = activation is -139% (active).

Take `CC[C@]12c3[nH]c4ccc(Cl)cc4c3CCN1C(=O)[C@@H](CC(=O)NC(C)(C)C)C[C@@H]2C(=O)N1CCN(C(=O)c2ccco2)CC1`: the activation factor amounted to 1.14 and the activity change, negative = activation was -13.7% (inactive).

`Nc1c(C(=O)NCCc2ccccc2)nnn1Cc1ccc(Cl)cc1`: the activation factor was 1.1 and the activity change, negative = activation was -9.55% (inactive).

`O=C(Nc1ccc(Cl)cc1)C1CCN(C(=O)NC2CCCCC2)CC1`: the activation factor came out at 0.914 and the activity change, negative = activation is 8.6% (inactive).

Turning to `CN1CCN(CCc2nc3cc(NC(=O)COc4ccccc4)ccc3n2C)CC1`, the activation factor came out at 0.96 and the activity change, negative = activation was 4.05% (inactive).

`Cc1cc(C)cc(NC(=O)NCc2c(-c3ccccc3)noc2C)c1`: the activation factor amounted to 2.73 and the activity change, negative = activation was -173% (active).

With `COc1cc(CN(C2CC2)S(=O)(=O)c2ccccc2Br)cc(OC)c1`, the activation factor is 1.07 and the activity change, negative = activation is -7.4% (inactive).

For `CCOP(=O)(OCC)C(NC(=O)Nc1ccc(Cl)cc1)c1ccccc1` (centres undefined), the activation factor stood at 1.56 and the activity change, negative = activation is -56.5% (inactive).

Regarding `CC(/C=N/n1cnnc1)=C\c1ccccc1`, the activation factor was 1.02 and the activity change, negative = activation is -1.9% (inactive).

As to `OC[C@@H]1[C@@H](c2ccc(F)cc2)C(c2cccc(Cl)c2)=NN1c1ccccc1`, the activation factor is 1.96 and the activity change, negative = activation is -96.2% (inactive).

In the case of `CNC[C@H]1Oc2ccc(NC(=O)Nc3ccc(OC)cc3)cc2C(=O)N([C@@H](C)CO)C[C@H]1C`, the activation factor turned out to be 2.23 and the activity change, negative = activation was -123% (active).

Consider `CC(Oc1ccc(Br)cc1)C(=O)N1CCc2ccccc21` (centres undefined), for which the activation factor stood at 1.16 and the activity change, negative = activation is -16.1% (inactive).

`CC[C@]12c3[nH]c4ccc(Cl)cc4c3CCN1C(=O)[C@@H](CC(=O)NCC13CC4CC(CC(C4)C1)C3)C[C@@H]2C(=O)N1CCN(C(=O)c2ccco2)CC1`: the activation factor was found to be 1.1 and the activity change, negative = activation is -9.55% (inactive).

As for `C1=C[C@H]2CC[C@@H]1N(c1ccccc1)O2`, the activation factor turned out to be 0.976 and the activity change, negative = activation is 2.4% (inactive).

Consider `CCCCC(=O)Nc1ccc(NC(=O)c2cccnc2)cn1`, for which the activation factor amounted to 1.06 and the activity change, negative = activation was -5.55% (inactive).

On to `CCOC(=O)C1CCCN(C(=O)Cc2ccc(OC)c(OC)c2)C1` (centres undefined), for which the activation factor turned out to be 1 and the activity change, negative = activation is -0.35% (inactive).

In the case of `Cc1oc(S(=O)(=O)N2CCCCC2)cc1NC(=O)Nc1ccc(Cl)cc1`, the activation factor came out at 1.42 and the activity change, negative = activation was -41.8% (inactive).

Regarding `Cc1ccc(CC(NC(=O)C2CCCCC2)C(=O)O)cc1` (centres undefined), the activation factor is 1.07 and the activity change, negative = activation is -6.55% (inactive).

Regarding `CCCC1(C(=O)OCC)NC(c2cc(OC)c(OC)c(OC)c2)C2C(=O)N(CC)C(=O)C21` (centres undefined), the activation factor turned out to be 0.957 and the activity change, negative = activation is 4.35% (inactive).

`CCn1nc(C)c(CN2CCC(C(=O)Nc3cccc(-c4cccc(F)c4)c3)CC2)c1C`: the activation factor is 3.08 and the activity change, negative = activation was -208% (active).

On to `Cc1noc2ncnc(Sc3c(Cl)cccc3Cl)c12`, for which the activation factor was determined as 0.906 and the activity change, negative = activation is 9.4% (inactive).

As to `COc1cc(NC(=O)CCN2CCN(Cc3ccccc3)CC2)cc(OC)c1`, the activation factor is 0.978 and the activity change, negative = activation was 2.15% (inactive).

Consider `COc1ccc(NC(=O)Nc2ccc3c(c2)N(C)C(=O)CS3)cc1OC`, for which the activation factor was 1.48 and the activity change, negative = activation was -48.4% (inactive).

Consider `C/C(CC(=O)Nc1cccc(Cl)c1)=N\NC(=O)Cc1ccc(Cl)cc1`, for which the activation factor amounted to 1.02 and the activity change, negative = activation is -2.2% (inactive).

On to `O=C(NC1CCN(Cc2ccc(Cl)cc2)CC1)c1cn(-c2ccccc2)nc1-c1cccnc1`, for which the activation factor came to 1.6 and the activity change, negative = activation was -60.3% (inactive).

For `Cc1ccc(S(=O)(=O)NNC(=O)C2CCN(Cc3ccccc3)CC2)cc1`, the activation factor came out at 0.94 and the activity change, negative = activation was 6% (inactive).

As to `O=C(Nc1ccccc1)Nc1cccc(C(F)(F)F)c1`, the activation factor is 1.82 and the activity change, negative = activation is -82.1% (inactive).

For `FC(F)Sc1ccc(NC(=S)NC2CCCC2)cc1`, the activation factor was found to be 1.23 and the activity change, negative = activation was -22.6% (inactive).

Turning to `O=C(Nc1ccccc1)Nc1ccc(-n2ccc(C(F)(F)F)n2)cc1`, the activation factor stood at 1.6 and the activity change, negative = activation was -60% (inactive).

As for `COc1ccc(C(=O)NC(Oc2ccccc2)C(Cl)(Cl)Cl)cc1` (centres undefined), the activation factor stood at 1.06 and the activity change, negative = activation was -6.15% (inactive).
